Assay results reported in PubChem BioAssay (NCI).
About 79,000 compounds went through this panel and 15% of them were active in at least one assay; those are over-represented in the sample as a whole. A number with no mark means an inactive call. Calls of active or inactive are those of the source. Cut-off read from the data, not from the text of the source: active = growth inhibition above about 70%; inactive = the rest.

Key:
[1] = NCI Yeast Anticancer Drug Screen. Data for the rad50 strain (AID 155);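 note: 0% = growth of vehicle-only cultures of the same strain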; details: S. cerevisiae rad50 strain growth inhibition; at 50.0 µM; active compounds read high
How it was run: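 Yeast carrying a defined DNA repair defect were exposed to test compounds, and growth was compared with vehicle-treated controls to give percent inhibition.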

[2] = NCI Yeast Anticancer Drug Screen. Data for the mec2-1 strain (AID 157); details: S. cerevisiae mec2-1 strain, at 50.0 µM, active compounds read high
How it was run: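 Strain: mec2-1 (DNA repair/cell cycle alteration). Compound exposure, then growth measured; inhibition expressed relative to vehicle.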

[3] = NCI Yeast Anticancer Drug Screen. Data for the sgs1 mgt1 strain (AID 161);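 note: 0% = growth of cultures given vehicle only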; details: S. cerevisiae sgs1 mgt1 strain, at 50.0 µM, active compounds read high
How it was run: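 Mutant yeast exposed to compound; growth scored against vehicle-only wells.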

[4] = NCI Yeast Anticancer Drug Screen. Data for the cln2 rad14 strain (AID 165);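 note: 0% = growth equal to vehicle treated cultures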; details: S. cerevisiae cln2 rad14 strain, at 50.0 µM, active compounds read high
How it was run: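 Compounds are applied to the cln2 rad14 yeast strain, and growth is then compared with that of vehicle-treated cultures to give inhibition.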

[5] = NCI Yeast Anticancer Drug Screen. Data for the bub3 strain (AID 167); details: S. cerevisiae bub3 mutant strain, at 50.0 µM, active compounds read high
How it was run: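 Compounds were applied to a genetically altered yeast strain carrying a cell-cycle control defect. Growth inhibition was scored against vehicle-treated controls.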

[6] = NCI Yeast Anticancer Drug Screen. Data for the mlh1 rad18 strain (AID 175); details: S. cerevisiae mlh1 rad18 strain growth inhibition; at 50.0 µM; active compounds read high
How it was run: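 Read-out is yeast growth inhibition, calculated against vehicle-only controls. The compound was applied to a strain engineered with DNA damage repair alterations.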

SMILES	growth inhibition [1]	growth inhibition [2]	growth inhibition [3]	growth inhibition [4]	growth inhibition [5]	growth inhibition [6]
CC(=O)OCCCC(CCCOC(C)=O)OC(C)=O	-7.7%	-6.85%	12.2%	-12.8%	5.25%	29.2%
Cc1ccc(C)c(NC(=O)Nc2cccc(Cl)c2)c1	-6.1%	21.2%	-5.85%	-4.95%	9.4%	-7.65%
COC(=O)C(C(=O)OC)C(Br)(OC(C)=O)OC(C)=O	-8.95%	8.2%	4.55%	6.65%	11.1%	-3.35%
O=C(/C=C/c1ccc(OCCCOc2ccc(/C=C/C(=O)c3ccccc3)cc2)cc1)c1ccccc1	14.3%	-18.1%	-4.25%	-57%	-37.9%	-10.5%
COC(=O)C1c2ccc(C)cc2-c2cc(C)ccc21	16.5%	-36.9%	8.55%	17.4%	26.4%	32.6%
[O-]c1csc2n(-c3ccccc3)c3ccccc3[n+]12	4.95%	-16%	1.85%	28.4%	-4.65%	6.65%
O=C(O)C1(C(=O)O)Cc2ccccc2C1	-15.6%	-12.6%	-9.15%	-9.35%	9.85%	14.8%
CC(/C=C/C(=O)c1sc(C(N)=S)nc1C)=C\c1ccccc1	4.55%	-13.1%	-6.8%	10.8%	-5.8%	22.2%
CN(C)CCCCl	-16.1%	-3.05%	8.75%	-26.8%	-15.5%	-17.3%
C[n+]1cccc2cc([N+](=O)[O-])ccc21	-21.6%	-6.8%	4.35%	-77.7%	3.9%	-13.3%
O=C(CCc1ccccc1)NC(=S)Nc1cccc([N+](=O)[O-])c1	-1.75%	25.9%	53.5%	-13.8%	52.2%	86% (active)
CNc1cccc2c1C(=O)c1ccccc1C2=O	0.55%	-9.95%	19.4%	1.35%	3.85%	17.9%
CCN(CC)C(=O)c1ccc(C(C)C)cc1	20.4%	14.8%	27.9%	6.6%	18.3%	25.8%
O=S(CCO)c1ccc(Cl)cc1 (stereo unspecified)	-26.1%	-20.1%	-21.2%	-55.5%	2.75%	-23.9%
CSc1nc(NC2OC(COC(C)=O)C(OC(C)=O)C(OC(C)=O)C2OC(C)=O)c(-c2csc(N)n2)c(=O)n1C (stereo unspecified)	-6.8%	-38%	-22.4%	10.2%	-8.15%	13.3%
O=C1CC2CC1C1CCCC21 (stereo unspecified)	-32.5%	-18.5%	-56%	-10.2%	-31.4%	-40.7%
O=C(COc1cc(Cl)c(Cl)cc1Cl)Nc1ccc(N=Nc2ccccc2)cc1	2%	3.55%	-12.6%	-9.55%	2.75%	-7.95%
CC(=O)N1C(=O)C(=O)c2cc(Cl)ccc21	-1.85%	-6.9%	3.95%	-2.1%	-0.2%	-1.6%
O=C(/C(=C/c1ccccc1)c1ccc(Cl)cc1)c1ccccc1	12.6%	13.9%	13.7%	-15.1%	5.9%	-4%
O=S(=O)(SC1=NCCN1)c1ccc2ccccc2c1	-2.75%	-5.15%	-15.1%	6.65%	-3%	-41.5%
CCOc1ccc(N=C=S)cc1	29.9%	-3.05%	18%	22.3%	18.9%	49%

SMILES	growth inhibition [1]	growth inhibition [2]	growth inhibition [3]	growth inhibition [4]	growth inhibition [5]	growth inhibition [6]
CCCCN(CCCC)CC(O)c1cc(-c2cccc(I)c2)nc2c(Cl)cc(Cl)cc12 (stereo unspecified)	38.6%	4.4%	-4.75%	-11.1%	-6.15%	29.3%
COC(=O)C(Cc1ccccc1)NP(=O)(O)OCC1OC(n2cc(I)c(=O)[nH]c2=O)CC1O (stereo unspecified)	-11.8%	-2.65%	-15.2%	-10.5%	-10.1%	0.85%
O=[N+]([O-])C(C(Cl)=C(Cl)Cl)=C(N1CCCCC1)N1CCCCC1	-48.2%	-19.5%	-13.1%	-22.1%	-19.4%	-13.9%
O=C(O)C(CS)(c1ccccc1)c1ccccc1	0.65%	8.25%	7.7%	5.95%	-2.85%	11.4%
C=CC(O)CCCCCC (stereo unspecified)	-4.9%	-27.8%	-22.4%	-5.1%	-10.2%	-20.7%
CC(c1ccccc1)C1(C)NC(=O)NC1=O (stereo unspecified)	-12.4%	-24.7%	-2.1%	-4.1%	6.55%	-10.1%
c1ccc2c(c1)C1OC2c2ccccc21	-30.2%	-20.3%	-26.4%	-26.3%	-0.4%	-1.25%
Clc1c2ncccc2cc2n[nH]nc12	14.9%	21.2%	24%	6.55%	5.8%	17.1%
Cc1cc2c(=O)cc(-c3ccncc3)oc2c(C(N)=O)c1C	14.8%	4.2%	-12%	-1%	17.6%	22.5%
CC(C)(C)CC(CC(C)(C)C)C(=O)O	28.9%	-1.2%	-3.5%	1.85%	4.05%	21.3%
O=[n+]1ccn([O-])c2cc(Cl)ccc21	13.6%	13.2%	10.2%	-16.2%	-5.1%	9.85%
O=[N+]([O-])c1ccc(C2=Nc3ccccc3S(=O)C(c3ccccc3)C2)cc1 (stereo unspecified)	5.3%	-27.3%	19.9%	3.45%	10.7%	20.6%
CCCCCCCCCCCCCCCCCC(=O)OCC1CO1 (stereo unspecified)	23.2%	10.3%	21.6%	13.2%	18.9%	21.1%
CC(=O)/C(C)=C\C=C(\C)C(C)=O	-7.2%	-11.5%	-16.2%	-84.5%	-0.45%	-4.7%
O=C1c2cc(Cl)ccc2-c2c(Cl)cccc21	22.9%	-4.95%	-10.9%	2.05%	4.05%	-14.9%
CN(C)S(=O)(=O)C(c1ccccc1)C(O)(c1ccccc1)c1ccc(Cl)cc1 (stereo unspecified)	72.1% (active)	45.5%	54.1%	22.9%	16.8%	57%
Cc1ccc2nc(CC(=O)c3ccc4ccccc4c3)c(=O)[nH]c2c1	6.4%	9.65%	9.2%	13.3%	3.15%	22.1%
O=NN(CCCl)C(=O)NCc1ccc[n+]([O-])c1	19.7%	8.6%	-2%	4.25%	2.2%	8.2%
COc1ccc(C2C3=C(COC3=O)Oc3cc4c(cc32)OCO4)cc1OC (stereo unspecified)	-21.5%	-33%	-17.9%	-3.95%	5.45%	-10.8%
COc1ccc(C=C(c2ccc(OCc3ccccc3)cc2)c2ccc(OCc3ccccc3)cc2)cc1	13.2%	-7.7%	6.55%	7.5%	-28.1%	-28.1%
